Shown is part of a subset that was picked to be rich in hits.
Tg IFNy HTS – blocks Toxoplasma gondii growth in the presence of IFN-gamma. Toxoplasma gondii growth in IFN-gamma-treated host cells; stronger effect = lower value. activity change, negative = inhibition, % (test concentration not listed). 69,000 compounds, 3.8% hits. AID 1259416; in the data active = activity change below about -70%, passing the limit was not always enough;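 note: host cells are HeLa cells infected with Toxoplasma gondii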
A number is an active result; 0 = inactive; ! = repeats disagree.

SMILES	Tg IFNy HTS
C#C[C@]1(O)CCC2C3CCC4=CC(=O)CC[C@@H]4C3CC[C@@]21C (some centres not stated)	-81.0
CC(NC(=O)CN1CCN(C(c2ccccc2)c2nccn2C)CC1)c1ccccc1 (configuration not stated)	0
CCCCCc1nc(N)c(C#N)c(-c2ccco2)c1CCCC	-91
O=C1C2CC=CCC2C(=O)N1c1cccc(N2C(=O)C3CC=CCC3C2=O)n1 (configuration not stated)	0
Cc1cc(C)c(S(=O)(=O)N2CCc3nc(-c4ccccc4)sc3C2)c(C)c1	0
Cn1cc(-c2[nH]c3cc(NC(=O)[C@H](N)C4CCCCC4)cc4c3c2C=NNC4=O)cn1	-78
CC(=O)N1CCC(C(=O)NCc2ccccc2)(N(Cc2ccc(C)cc2)C(=O)c2ccc(C)cc2)CC1	0
FC(F)(F)c1cccc(CNc2nc3ncccc3o2)c1	0
COc1ccc(OC)c(S(=O)(=O)N2CCC3(CC2)Nc2cc(C)ccc2-n2cccc23)c1	0
CN(C)c1ccc(NC(=O)c2c(O)c3ccccc3[nH]c2=O)cc1	0
CC[C@@H]1C[C@H](C(F)(F)F)n2nc(C3CCN(C(=O)c4cc(C(C)C)on4)C3)cc2N1 (some centres not stated)	0
CC(=O)Nc1ccc(OC(=O)c2ccccc2O)cc1	0
COc1cc2c(cc1OC)C(C)N(C(=O)CCCC(=O)O)CC2 (configuration not stated)	0
Cc1ccc(C2(O)CCN(C(=O)c3cccc(-c4cn[nH]c4)c3)CC2)nc1	0
Cc1oc(-c2ccc(C(=O)NCC3CCCO3)cc2)nc1CN1CCN(c2ccccc2)CC1 (configuration not stated)	0
CCOc1ccccc1NC(=O)N1CCC2(CC1)NC(=O)c1ccc(F)cc1N2C	0
O=c1[nH]c(CN2CCCC3(CCCCC3)C2)nc2c1C1(CCCCC1)Cc1ccccc1-2	-81
CCOc1cccc(CC(=O)N2CCc3c([nH]c4ccccc34)C2c2cccnc2)c1OCC (configuration not stated)	0
COc1ncc(-c2ccc(-c3ccn[nH]3)cc2)c(OC)n1	0
CN(C)CCCNC(=O)c1ccc2ccc(N3CCN(Cc4cccnc4)CC3)n2c1	-87
CC(C)C(=O)c1cc(-c2csc(-c3cnccn3)n2)n2ccccc12	0
COC(=O)c1c(NCc2c(C)noc2C)c2ccccc2[nH]c1=O	0
O=C(CCc1ccccc1)Nc1ccccc1C(F)(F)F	0
COCCC(=O)N1CC[C@@H](N(C)C)[C@@H]1Cc1cccnc1	0
COc1cc(N2CC[C@H](O)[C@@H]2Cc2cnn(C)c2)ncn1	0
SMILES	Tg IFNy HTS
CN(C)CCCN1c2ccccc2Sc2ccc(Cl)cc21	-81!
COc1ccc(S(=O)(=O)Nc2ccc3c(c2)C(=O)N([C@@H](C)CO)C[C@@H](C)[C@H](CN(C)S(=O)(=O)c2ccc(Cl)cc2)OCCCC[C@H](C)O3)cc1	-102
COc1ccc(-c2cc(N)nc3[nH]ccc23)cn1	0
CCCc1cncnc1N1CCN(C2CCN(C(=O)C(C)C)CC2)CC1	0
O=S(=O)(CC(O)CS(=O)(=O)c1ccc(Br)cc1)c1ccccc1 (configuration not stated)	0
CC(C)NC(=O)[C@H]1CCS(=O)(=O)[C@H]2CN(C(=O)Nc3ccccc3)C[C@@H]12	0
Cc1ncc(Sc2ccc(Cl)cc2)c(-c2ccc(Cl)cc2)n1	0
COc1cccc2c1OCCCN(C(=O)c1ccc(=O)[nH]c1)C2	0
COc1ccc(-c2nc(C)c(CCNS(=O)(=O)c3ccc(C)c(C)c3)s2)cc1OC	0
OC[C@H]1O[C@@H](n2cnc3c(Nc4ccccc4)ncnc32)[C@H](O)[C@@H]1O	-82.5
COc1ccc(S(=O)(=O)N(C)C[C@H]2Oc3c(NC(=O)c4nc5ccccc5s4)cccc3C(=O)N([C@@H](C)CO)C[C@@H]2C)cc1	-78
COc1ccc(S(=O)(=O)Nc2ccc3c(c2)C(=O)N([C@H](C)CO)C[C@H](C)[C@H](CN(C)S(=O)(=O)c2ccc(Cl)cc2)OCCCC[C@@H](C)O3)cc1	0
Cn1nc(-c2nccn2CCN2CCOCC2)c2c(Cl)cccc21	0
COc1ccc(-c2cnc3c(-c4cccc5ncccc45)cnn3c2)cc1	0
Cc1ccc(C2=NC3(CCN(CC(=O)Nc4c(C)cccc4C)CC3)NC2=O)cc1	0
O=c1[nH]nc(C(F)(F)F)n2cccc12	-103.8
Cc1ccc(C2c3[nH]c4ccccc4c3CCN2C(=O)Cc2cccs2)cc1 (configuration not stated)	-125
c1cncc(-c2ncnc3c2CCN(Cc2cccs2)CC3)c1	0
Cc1cc(Nc2cc(C(F)(F)F)nc3c(Cl)cccc23)on1	-80
Cc1cc(CN(C)Cc2ccc(-n3ccnc3C)cc2)n[nH]1	0
Cc1nc(-c2ccc(F)cc2)sc1CCNC(=O)c1ccc(C(C)(C)C)cc1	0
O=C(Cc1cn2cc(Br)ccc2n1)N1CCSCC1	0
N#Cc1cnc(N2CCCCC2)nc1N	0
C=C1SC(=Nc2ccccc2Cl)N(C(=O)c2sc3ccccc3c2Cl)C1(C)C	0
CCC(=O)Nc1ccc(NC(=O)c2ccnnc2)cc1Cl	0

From PubChem BioAssay
